# Reference: PubChem BioAssay AID651724 (National Center for Advancing Translational Sciences (NCATS), 2012)
# Out of some 340,000 compounds screened, about 1,700 (0.5%) were called active. Not shown: some 2% with an inconclusive outcome. The list comes from a sample in which actives are over-represented; it also holds similar structures and randomly drawn compounds. Unmarked numbers belong to inactive results. No stated cut-off is given here; in the data, active means activity change below about -65%; inconclusive means mostly about -30% to -63%; inactive means weaker than that.
# Test system: CtBP / adenovirus E1A interaction (AlphaScreen)
# Assay: qHTS Assay for Inhibitors of the CtBP/E1A Interaction
# Conditions: AlphaScreen GST-E1A/His-CtBP binding, 1536-well; hits give low values
# Excerpt: Carboxyl-terminal binding protein (CtBP) is a co-repressor for many transcription factors. […] Our studies have shown that CtBP is overexpressed in multiple human cancers, including lung, breast, and head and neck cancers. In particular, it is over-expressed in 50% of primary lung cancer and 90% of metastatic lesions. CtBP suppresses epithelial-specific genes as well as genes critical for apoptosis, providing the underlying molecular mechanism for its role in tumorigenesis. […] Based on the above data, we hypothesize that 1) CtBP suppresses the pro-apoptotic and epithelial genes, therefore overexpressed CtBP in human cancer cells increases EMT and cancer survival; 2) decreasing CtBP's function represents a targeted therapy for lung cancer and potentially multiple cancer types. As a co-repressor, CtBP binds to E1A and other transcription factors through a conserved peptide motif to carry out its action. Inhibiting this interaction using small molecules can potentially serve as effective cancer therapeutics.
# To this end, we have developed a homogenous AlphaScreen assay targeting the CtBP/E1A interaction. We performed a large scale HTS of the Molecular Libraries Small Molecule Repository (MLSMR) to identify inhibitors of the CtBP/E1A interaction as potential anti-cancer therapeutics. Compounds identified can also be used as chemical probes to better understand the biological functions of CtBP.
# NIH Chemical Genomics Center [NCGC]
# NIH Molecular Libraries Probe Centers Network [MLPCN]
# Assay Submitter (PI): Rui Zhao, University of Colorado Denver
# The first step of the 5uL AlphaScreen assay is to dispense assay buffer (50 mM Tris, pH 8.0, 300 mM NaCl, 0.05% BSA, 0.02% Tween 20, 1 mM TCEP) into a Greiner 1536 white solid bottom microtiter plate (789175-F). Five microliters is added to Column 1, 4 uL is added to Column 2 and 3 uL is added to Columns 3 through 48. A 5X protein solution (125 nM GST-E1A protein + 125 nM His-tagged CtBP protein) is mixed and 1 uL is dispensed to Columns 3-48. Using a 1536 pintool, 23 nL of compound is transferred to the assay plate and the plate is incubated with a lid at 37 deg C in the dark for two hours. A solution of 5X AlphaScreen beads is mixed (50 ug/mL Glutathione linked donor beads + Nickel chelated acceptor beads) and 1 uL is dispensed to Columns 2-48. The assay plate is incubated for one hour, with a lid, at 37 deg C in the dark. The plate is read using a Perkin Elmer Envision using an AlphaScreen protocol.
# On the % scale 0 is the no-effect control and ±100 the full control effect.
row,SMILES,activity change
1,COc1cccc(C(c2nnnn2-c2ccc3c(c2)OCCO3)N2CCC3(CC2)C(=O)NCN3c2ccccc2)c1OC (stereo not given),-13%
2,COc1ccc(-n2nnnc2C(c2cccc3ccccc23)N2CCC(n3c(=O)[nH]c4ccccc43)CC2)cc1 (stereo not given),-14.3%
3,CCC(C)n1c(O)c(/C=N/Nc2nc3c(c(=O)n(C)c(=O)n3C)n2C)c(=O)[nH]c1=S (stereo not given),-83.2% (active)
4,O=C(N/N=C/c1c(O)n(Cc2ccccc2)c(=O)[nH]c1=O)c1ccccc1,-72.7% (active)
5,COC(=O)C[C@H]1CC[C@H]2NC[C@@H](O)COC[C@@H]2O1,-7.3%
6,COc1ccc(CCn2c(O)c(C=NC3CC3)c(=O)[nH]c2=O)cc1OC,-7.4%
7,CCOC(=O)[C@]12Cc3ccccc3[C@H]1N(C1CCCCC1)C(=O)c1cc(OC)ccc12,-16.5%
8,CCOC(=O)[C@]12Cc3cc(OC)ccc3[C@H]1N(C(C)C)C(=O)c1ccccc12,-1.62%
9,O=C(N/N=C/c1c(O)n(C2CC2)c(=S)[nH]c1=O)c1ccccc1Cl,-92.7% (active)
10,O=C(N/N=C/c1c(O)n(C2CC2)c(=S)[nH]c1=O)c1ccccc1,-92.7% (active)
11,CC/C(=N\NC(=O)c1ccccc1O)c1c(O)n(Cc2ccccc2)c(=O)[nH]c1=O,-5.73%
12,O=c1[nH]c(=O)n(CCc2ccc(F)cc2)c(O)c1/C=N/N1CCCCC1,-1.47%
13,CC(C)c1ccc(-n2c(O)c(/C=N/N3CCOCC3)c(=O)[nH]c2=S)cc1,-2.7%
14,COC(=O)CN(CCCl)P1(=O)OCCCN1CCCl (stereo not given),2.9%
15,CCCCC(=O)N/N=C/c1c(O)n(CCC2=CCCCC2)c(=O)[nH]c1=O,-82.9% (active)
16,O=c1[nH]c(=O)n(Cc2ccccc2)c(O)c1/C=N/Nc1c(F)c(F)c(F)c(F)c1F,4.41%
17,CC(=CCOc1ccc2ccc(=O)oc2c1)C1=CC(=O)C(C)(C)O1,1.99%
18,O=c1[nH]c(=S)n(C2CC2)c(O)c1/C=N/N1CCOCC1,-2.5%
19,O=C(NCC1=C(c2ccc3ccccc3c2)C[C@@H]2CC[C@H]1N2Cc1ccco1)c1cccs1,-23.4%
20,O=C1NCN(c2ccccc2)C12CCN(C(c1cccs1)c1nnnn1C1CCCCC1)CC2 (stereo not given),-7.02%
21,COC(=O)C1=C(c2ccc(OCc3ccccc3)cc2)C[C@@H]2CC[C@H]1N2C(=O)NCc1ccc(Cl)cc1,0.0513%
22,Cc1cccc(-n2c(O)c(/C=N/N3CCOCC3)c(=O)[nH]c2=S)c1,9.2%
23,O=c1[nH]c2ccccc2n1C1CCN(C(c2ccccc2)c2nnnn2Cc2ccccc2)CC1 (stereo not given),-12.7%
24,COc1ccccc1-n1c(O)c(C=NC2CC2)c(=O)[nH]c1=O,7.53%
25,O=c1[nH]c2ccccc2n1C1CCN(C(c2ccnc3ccccc23)c2nnnn2Cc2ccccc2)CC1 (stereo not given),-7.28%
